# From the supplement of paper PMC11417369
# ± gives the standard deviation of the averaged measurements. In all, about 25,000 sequences were measured (“ln(normalized median fluorescence intensity)”: median about 8.9, highest 2% from about 10 on). Only a selection was taken, and the highest values are over-represented in it overall.
# Tested on: PfAP2-LT AP2 domain (GST-tagged)
# Assay: gcPBM binding intensity (ln(normalized median fluorescence intensity)); higher = stronger DNA binding
# In short: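 After 1 h on an Agilent 4 × 180k array of primer-extended double-stranded 36-bp intergenic genomic probes and negative controls, bound GST-tagged P. falciparum DNA-binding domains were detected with Alexa488 anti-GST antibody and scanned at 488 nm. The domains had been expressed in E. coli, and binding took place in 1× PBS with 1% milk, 0.2 mg/ml BSA, 0.5% salmon testes DNA and 0.03% Triton X-100. Binding intensity is the highest Masliner-normalised natural-log median intensity across replicate spots of either probe orientation.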
row,Sequence,gcPBM binding intensity (ln)
1,ACACATACTAAAATGTTGTGAAATATGATAATGTGA [CACACA_negctrl_site851],9.11 ± 0.47
2,GTTACACCAACAAACACACACACACCCACCCACAAA [CACACA_site2427],10.3 ± 0.16
3,AAAATCACAAGACACACACACACAAAAAAAAAAAAA [CACACA_site6791],9.94 ± 0.58
4,ATCTCTATGATATATACACACAAATATACAAAAAAA [CACACA_site6605],8.96 ± 0.45
5,TTTAATCATATGTTATATAATAAGCCCCCCCCCCAA [CACACA_negctrl_site486],10.2 ± 0.17
6,AAAAAAAAAAAACACACACACAAATACAAATACATA [CACACA_site415],9.99 ± 0.38
7,TACACGCATAAACACACACACACACCCATATATATA [CACACA_site8114],10.24 ± 0.05
8,ATAATATATTTATGTTGTACAAGGAAAATTTTGAAA [XGTACX_site3472],8.76 ± 0.42
9,AAAAAATATTGAAGTACACACATTATAAACTTTTTT [CACACA_site5029],8.86 ± 0.49
10,ATAAATAAATAAGTACATATATATATGTATATATAT [TGCATGCA_negctrl_site223],9.05 ± 0.42
11,TATATACACGCACATACACACAAATAAAAAAACACC [CACACA_site7578],9.67 ± 0.31
12,CTGTTTTTGTTTTAAAGTACATTGTTCAATATACAT [XGTACX_site5288],8.82 ± 0.43
13,CACGCACGCAGACACACACACACACGCACATATATA [CACACA_site6303],10.2 ± 0.38
14,AAAAAAAAAAAACACACACACACACCCAAATATATA [CACACA_site150],10.22 ± 0.028
15,TTTAAAAAAAGCAGTACATGCAAAATAATAACAAGC [TGCATGCA_site392],9.2 ± 0.48
16,TAATATTTTTTGTGTACACATATATATATATATATA [CACACA_site5504],9.505 ± 0.064
17,GTTCATAAATTAAACACACACACACGGCTGGATACC [CACACA_site7545],9.79 ± 0.26
18,TATATAAATAGACACACACACATATAAATATAAATA [CACACA_site6503],9.69 ± 0.32
19,TATAATGATGATGATAGTACGTATTAGTATAAAAAA [XGTACX_site9],8.81 ± 0.52
20,AGGATATGCAGACACACACACATATATATATATATA [CACACA_site2201],10.3 ± 0.23
21,AAAATATGTAGCTACACACACATAAACAAAATAACA [CACACA_site1007],9.41 ± 0.3
22,AAAAAAAAAAAAAAAACACACAAACAAATGAATAAA [CACACA_site5769],8.89 ± 0.5

row,Sequence,gcPBM binding intensity (ln)
1,CAAGCACCCAGACACACACACACACCCACACCCACA [CACACA_site369],10.1 ± 0.47
2,TATTTTTTTTCGTAATGTACATAAAAAATGCAAAAA [XGTACX_site8491],8.27 ± 0.36
3,ATTAAACCGTGGGAGCACACACACACACACACACAT [TGCATGCA_negctrl_site72],10.6 ± 0.4
4,AAAAAAAAAACATACACACATACATACATATATATT [CACACA_site949],9.28 ± 0.27
5,ATATTAAGGTTTATATTTTAACTTATTATTTTATTC [CACACA_negctrl_site795],8.7 ± 0.49
6,AATAATATATTTAGGGGTACATAATAATATATTTTA [XGTACX_site8366],8.66 ± 0.3
7,CACCCACTAATAAACACACACATATATATATATATA [CACACA_site389],10.3 ± 0.18
8,AAAAAAAAAAAACACACACACACACCGATACATACA [CACACA_site8849],10.4 ± 0.085
9,GTTTGAATGGCGCACTGTACACATATATACATATAG [XGTACX_site8619],9.13 ± 0.26
10,TCGTAAACATATTGAAAAATATAAAAAGGGGTAATA [CACACA_negctrl_site619],8.71 ± 0.56
11,TATATTATTAATTAGGGTACAAAAAAAAAATTTTTT [XGTACX_site7762],8.3 ± 0.48
12,ATTAAAAAAATTAAAAGTACACATATTTCAATGATA [XGTACX_site5606],8.43 ± 0.41
13,ACACGCACATATATATAAATATATATATATATAAAT [CACACA_negctrl_site1781],9.6 ± 0.28
14,TATACACGCGGACACACACACACACGCAAAAAAAAA [CACACA_site6377],10 ± 0.23
15,TCATAGTATAGACACACACACACACGCATATAAATA [CACACA_site6915],9.92 ± 0.13
16,TGCACCCACCAACACACACACAACTAAAAAATAATG [CACACA_site2566],9.71 ± 0.42
17,ATATATAAAATTATATGTACATATATAATATATATA [XGTACX_site529],8.77 ± 0.39
18,TATATAAATATACACCCACACACATATATATATATA [CACACA_site9247],9.61 ± 0.28
19,TACATAAATTAAAACACACACACACTAATAAAAAAA [CACACA_site8712],9.85 ± 0.18
20,CCCCATATAATGAACACACACACTCCTCATAATTAA [CACACA_site628],10.33 ± 0.099
21,AAAACATAACATTGTTGTACTACTAATAAAATAAGT [XGTACX_site6149],8.8 ± 0.52
22,ATTATGCACCAACACACACACACACCCCTAAAAAAT [CACACA_site2568],10.04 ± 0.057

row,Sequence,gcPBM binding intensity (ln)
1,CACAAGAAAATTCACACACACACATATATATATATA [CACACA_site3880],10.2 ± 0.14
2,ATTATACACGCGCGCACACACAACAAAAAAAAAAAA [CACACA_site7630],9.43 ± 0.48
3,TATAAAATACTGTATCGATGGGGGAGGGCGCAGGGG [TGCATGCA_negctrl_site250],10.4 ± 0.16
4,AAAAAAGCAATATGATGTACATTTACTTTGTGAAAG [XGTACX_site4450],8.73 ± 0.46
5,CATAGATACATACACGCACACACATATATATATATA [CACACA_site13],10.2 ± 0.17
6,TATGAAGACACAAATACACACACTCAAAAAAAAAAA [CACACA_site2660],9.41 ± 0.44
7,TAATAAATAAATGACACACACACACCCAAAAAAAAA [CACACA_site2623],10.1 ± 0.41
8,AAAAAAAAAAAACATACACACAAATATATACATACA [CACACA_site4011],9.15 ± 0.33
9,ATACCTTCTTTTATGTTTAATTAATATACTTTTTAT [CACACA_negctrl_site1557],8.96 ± 0.55
10,TGTTTATTTAATAATATTTTTTTTTTTATTATATTA [XGTACX_negctrl_site56],8.31 ± 0.54
11,AATGTGTAGACACGCACACACAAAAAAATATTTATA [CACACA_site7384],9.59 ± 0.36
12,TAAATAAAAAAACACACACACATATATATATATATA [CACACA_site2269],10.2 ± 0.36
13,ATAAATAAAGGACACACACACACACTAGAAAAAAAA [CACACA_site5450],10.2 ± 0.3
14,ATATACATATTCTTGTGTACATAAAAATTTATATAT [XGTACX_site8726],8.74 ± 0.35
15,TATAAACACCCATATAAACACACATATAAACCAACA [CACACA_site8790],9.31 ± 0.28
16,ATAATTTGGAAACACACACACACACCCACATATATA [CACACA_site2286],10.28 ± 0.064
17,TGAACAACTATTACTGCACACATTCTTACACTATAT [CACACA_site4533],9.41 ± 0.45
18,TACGCTCCCAGACACACACACACACCGATATAATAT [CACACA_site8098],9.89 ± 0.23
19,ACCAAATCATATATAGCACACAAATTCTTTATTATT [CACACA_site8911],8.94 ± 0.38
20,AAGGAATAATATAAAACACACACATAAATATAAATA [CACACA_site9115],9.6 ± 0.42
21,AGAAAAGGACATATATGTACTTATCAATATAGAAAC [XGTACX_site1042],9.04 ± 0.48
22,AAAAAAAAAAAATGTGCACACGCGTACACCCAAAAA [CACACA_site8614],9.03 ± 0.4

row,Sequence,gcPBM binding intensity (ln)
1,ATTTAATTTTCCAAATGTACTTATATTTTTATGAAA [XGTACX_site6144],8.27 ± 0.4
2,TGGAGATTTTTAAAGACACACAGGTAAGAATAATAA [CACACA_site1582],8.77 ± 0.47
3,AAATTTATAAAGAACACACACATATATATATATATA [CACACA_site48],10 ± 0.21
4,TATATACACAGACACACACACACATACACGCACATA [CACACA_site6909],10.1 ± 0.22
5,AGACAGCGCACAAACACACAAACACCCACCCACATA [CACACA_site451],10.1 ± 0.16
6,AAAAAAAAATTAAAAACACACATATAAATAAATATA [CACACA_site6845],8.76 ± 0.54
7,GGAAATTAACAGAACACAATGTAACAATTTCTAACA [CACACA_negctrl_site1250],8.85 ± 0.4
8,TAAATTAAAAAAAATACACACACACCGACACATATA [CACACA_site9084],9.84 ± 0.26
9,TATATATATATATATATACACACTATATAATTCAAA [CACACA_site1023],9.67 ± 0.042
10,TATAGATACAGATACACACACACACCGACATATATA [CACACA_site5832],10 ± 0.22
11,CACAAATATACAAATACACACAAATATACAAATACA [CACACA_site2385],9.42 ± 0.44
12,TCTTGTATACGGCATGCATGTTAGCACATACGGACA [TGCATGCA_site146],8.9 ± 0.32
13,ATTTATATATTGCCCACACACATGTGATTATTTATA [CACACA_site1714],9.28 ± 0.46
14,CACCCACACCAACACACACACATATATAATATATAT [CACACA_site595],9.88 ± 0.33
15,GATCCATTATTGATCCGTACTTATTCATGTTATATA [XGTACX_site5946],8.91 ± 0.51
16,AAATAAATACTAGGCACACACACATATATATATATA [CACACA_site2079],10.1 ± 0.15
17,TATACACACAGACATGCATGCACATATATATATACA [TGCATGCA_site30],9.54 ± 0.42
18,TTTGAATACTGAATGGTGCAAATTGTTCTCCCCATG,8.67 ± 0.57
19,TATATATATATATATGTGCGCATTACTTTAAGAATA,9.6 ± 0.25
20,CATACATACAAACACACACACATATATATACATACA [CACACA_site852],10.1 ± 0.38
21,AATATGAACAGACACACACACACAAAAAAAAAAAAA [CACACA_site2012],9.9 ± 0.56
22,ATATAAATAATATAAATACACACTAAAAAAAATATA [CACACA_site542],8.88 ± 0.44
